TSG101-PTAP inh = blocks PTAP/TSG101 interaction to inhibit HIV-1 budding; Q99816; Potency, µM (series often up to 115 µM), hits mostly inhibitors; Fluorescence polarization, FITC-PTAP peptide / Tsg101 binding; 340,000 tested, under 10 active; active means well fitted inhibition curve with a large enough effect in the main read-out, with a control signal flat, not every such curve was filed as active; inconclusive means small, poorly fitted or top-dose-only effect, or effect the other way, or a change in a side signal; inactive means no such curve, though single readings can be large or run the other way
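Compounds were pin-transferred onto Tsg101 binding domain (10 uM final) in HEPES pH 7.5 buffer, then FITC-PTAP peptide was added at 50 nM final. After 20 min at RT, polarization reported peptide displacement across a qHTS concentration series.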
GCN5L2 inh = inhibitors of human GCN5L2 histone acetyltransferase | Q92830 | GCN5L2 HAT assay, ThioGlo1 CoA-SH fluorescence | Potency, µM (highest dose often 58.9 µM), usual class: inhibitors | 0.21% of 390,000 active | AID 504327
Target sequence (Q92830 whole entry, looked up): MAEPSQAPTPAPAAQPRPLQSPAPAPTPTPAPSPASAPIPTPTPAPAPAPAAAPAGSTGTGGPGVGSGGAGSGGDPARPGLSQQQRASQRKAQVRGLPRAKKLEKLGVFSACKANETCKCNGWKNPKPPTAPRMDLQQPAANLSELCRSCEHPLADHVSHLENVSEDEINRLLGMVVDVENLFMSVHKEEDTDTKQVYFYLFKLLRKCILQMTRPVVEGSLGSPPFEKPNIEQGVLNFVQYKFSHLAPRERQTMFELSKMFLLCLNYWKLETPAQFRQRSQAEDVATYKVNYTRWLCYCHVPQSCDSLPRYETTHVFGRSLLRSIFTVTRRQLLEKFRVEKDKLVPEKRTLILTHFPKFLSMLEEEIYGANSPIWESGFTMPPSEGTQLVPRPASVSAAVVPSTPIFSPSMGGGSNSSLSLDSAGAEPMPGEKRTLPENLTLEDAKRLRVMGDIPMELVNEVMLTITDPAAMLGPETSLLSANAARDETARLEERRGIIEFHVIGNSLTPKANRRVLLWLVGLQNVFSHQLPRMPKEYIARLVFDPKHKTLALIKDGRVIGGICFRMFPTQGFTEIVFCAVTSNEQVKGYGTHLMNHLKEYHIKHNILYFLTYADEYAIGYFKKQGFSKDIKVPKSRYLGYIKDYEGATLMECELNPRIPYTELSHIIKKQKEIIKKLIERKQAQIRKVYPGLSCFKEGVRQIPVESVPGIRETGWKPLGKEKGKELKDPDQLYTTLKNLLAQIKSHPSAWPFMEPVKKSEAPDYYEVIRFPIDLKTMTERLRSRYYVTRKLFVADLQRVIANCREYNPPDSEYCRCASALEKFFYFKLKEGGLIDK
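GCN5L2 (20nM final) in 50mM HEPES, 0.1mM EDTA pH 7.5, 0.01% Tween-20 was preincubated 15 min at room temperature with compound, then given ThioGlo1 (50uM), H3(1-25) peptide (75uM) and acetyl-CoA (70uM); CoA-thiol fluorescence (Ex340/Em540) was read at 0 and 20 min.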
PLK1 PBD block = PLK1 (human) polo-box domain binding inhibition; P53350; 2.8% of 360,000 active; Potency, µM, usual class: inhibitors; Plk1 PBD binding of FITC phosphopeptide, fluorescence polarization; further: series mostly up to about 57 µM; nearly all actives have a fitted effect of over 65% in size
USP1 inh = inhibitors of human USP1/UAF1 deubiquitinase; recombinant USP1/UAF1, Ub-Rhodamine cleavage fluorescence; Potency, µM (series often up to 57.1 µM), actives largely listed as inhibitors; O94782; 0.23% of 390,000 active; further: nearly all actives have a fitted effect of over 60% in size
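1 nM enzyme complex + cpd, 15 min RT; start with Ub-Rho 150nM final; kinetic fluorescence ex 480/em 540, 6 reads q60 s. Buffer 50mM HEPES pH 7.8, 0.5mM EDTA, 0.1 mg/ml BSA, 1mM TCEP, 0.01% Tween-20.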
VDR inh = blocks the human vitamin D receptor; P11473; 0.93% of 400,000 active; Potency, µM, most hits filed as inhibitors; VDR-SRC2-3 peptide fluorescence polarization, 2 h
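VDR–SRC2-3 interaction, FP format. Cmpds 23 nl via pintool, brief spin, 2 h ambient incubation.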
Of the large screens only hits and unclear results are named; the others gave an inactive call. This is a sample that favours compounds with a hit; in the whole collection about 3% have one here. Unless noted, the call rests on the fitted dose curve; in most records, active means well fitted curve in the direction sought with a large enough effect; inconclusive means small, poorly fitted or top-dose-only effect, or another doubt; inactive means no such curve, though single readings can be large; an effect the other way counts as inactive or inconclusive.

O=C(Nc1cccc(C(=O)OCc2cc(=O)n3c4c(sc3n2)CCCC4)c1)c1ccccc1	USP1 inh inconclusive (no result: TSG101-PTAP inh, PLK1 PBD block)
CN1C(=O)CC2(C=CC(=O)C=C2OC(=O)c2ccccc2)c2ccccc21 (stereo unspecified)	none (no result: TSG101-PTAP inh, GCN5L2 inh, PLK1 PBD block, USP1 inh)
COCCCNc1nc2c(c(=O)[nH]c(=O)n2C)n1CC(O)COc1ccccc1C (stereo unspecified)	PLK1 PBD block 24µM
CCC(NS(=O)(=O)c1ccc(C)cc1)C(=O)N1CCN(c2ccccn2)CC1 (stereo unspecified)	none
Cc1c(N2C(=O)CS/C2=N\N=C\c2ccc(Br)cc2)c(=O)n(-c2ccccc2)n1C	GCN5L2 inh 1.6µM
CCc1cccc2c(N=O)c(O)[nH]c12	none
COc1ccc(-c2nc(CN3CCC(C(=O)NCCCN4CCN(c5ccccc5F)CC4)CC3)c(C)o2)cc1OC	none (no result: TSG101-PTAP inh, PLK1 PBD block)
O=C(O[C@@H]1Cc2c(O)cc(O)cc2OC1c1ccc(O)c(O)c1)c1cc(O)c(O)c(O)c1 (stereo partly specified)	VDR inh inconclusive (no result: TSG101-PTAP inh, PLK1 PBD block, USP1 inh)
Cc1c(-c2ccc(Cl)cc2)[n+](=O)c(-c2ccccc2)cn1[O-]	none
Cc1ccc(S(=O)(=O)/N=C2\C=C(NS(=O)(=O)c3ccccc3)C(=O)c3ccccc32)c(C)c1	PLK1 PBD block 19µM (no result: GCN5L2 inh)
COc1ccccc1NC(=O)/C(C#N)=C/c1cc([N+](=O)[O-])ccc1N1CCCC1	TSG101-PTAP inh inconclusive, PLK1 PBD block 10.6µM, USP1 inh inconclusive
CCOC(=O)Cc1ccc(NC(=O)N2CCc3c(sc4c3CCCC4)C2c2ccc(F)cc2)cc1 (stereo unspecified)	none (no result: TSG101-PTAP inh, PLK1 PBD block)
O=C(Nc1ccc2nc3n(c(=O)c2c1)CCCCC3)C(=O)N1CCN(c2ccccc2F)CC1	PLK1 PBD block 30µM, VDR inh inconclusive
CCCCNC(=O)CSc1cc(=O)n(C)c2ccccc12	PLK1 PBD block 27µM
CN(C)S(=O)(=O)c1cccc(C(=O)Nc2cc(S(=O)(=O)N3CCOCC3)ccc2N2CCCC2)c1	PLK1 PBD block 5.32µM, VDR inh 44.7µM (no result: GCN5L2 inh)
CC(C)(C)N=C1NN=C(c2ccc(S(=O)(=O)N3CCCCC3)cc2)CS1	none
O=C(O)c1ccc(-n2cccc2/C=C2/SC(=O)N(CC(=O)N3CCCC3)C2=O)cc1	GCN5L2 inh inconclusive, PLK1 PBD block 19µM
COc1ccc(OC)c(NC(=O)c2cc3c(s2)-c2ccccc2SC3)c1	none (no result: TSG101-PTAP inh, PLK1 PBD block)
COc1cc(C(c2c(C(=O)O)[nH]c3ccccc23)c2c(C(=O)O)[nH]c3ccccc23)ccc1OCc1ccccc1	GCN5L2 inh inconclusive, PLK1 PBD block 8.4µM, USP1 inh inconclusive
CC(C)(C)OC(=O)N1CC=C2C(C#N)=C(N)C(C#N)(C#N)C(c3cccs3)C2C1 (stereo unspecified)	USP1 inh inconclusive, VDR inh 35µM
Cc1c(NC(=O)/C=C/c2cn(-c3ccccc3)nc2-c2ccc(F)cc2)c(=O)n(-c2ccccc2)n1C	PLK1 PBD block 11µM, VDR inh inconclusive
Cc1cc(Br)ccc1NC(=O)c1coc(=O)c2ccccc12	none (no result: TSG101-PTAP inh, PLK1 PBD block)
COc1ccc2c(C)c(CCC(=O)NCc3ccc(Cl)cc3)c(=O)oc2c1C	none (no result: TSG101-PTAP inh, PLK1 PBD block)
Cc1nn(C(C)C(=O)Nc2ccccc2Cl)c(=O)c2nn(-c3ccccc3)c(C)c12 (stereo unspecified)	none
Clc1ccccc1-c1nn2c(-c3cc(-c4ccccc4)n[nH]3)nnc2s1	none (no result: TSG101-PTAP inh, GCN5L2 inh, PLK1 PBD block, USP1 inh)
O=C1C=CC2(O[C@H](c3ccccc3)[C@@H](c3ccccc3)O2)[C@H](Sc2ccccc2O)C1	PLK1 PBD block 2.4µM, VDR inh 10µM (no result: GCN5L2 inh)
Cc1ccn2cc(-c3ccc(C)c(NS(=O)(=O)c4ccc(Cl)cc4)c3)nc2c1	none (no result: TSG101-PTAP inh, PLK1 PBD block)
O=C(c1nc(-c2ccc(Cl)cc2)n2c1CCCCC2)N1CCN(c2ccc(F)cc2)CC1	none (no result: TSG101-PTAP inh, PLK1 PBD block)
COc1ccc(C(=S)NC2CCCCC2)cc1	PLK1 PBD block 24µM, VDR inh 89µM
CCc1cccc2c3c([nH]c12)[C@@](CC)(CC(=O)O)OCC3	GCN5L2 inh 13µM, VDR inh inconclusive (no result: TSG101-PTAP inh, PLK1 PBD block, USP1 inh)
Cc1ccc(C(c2ccccc2)c2c(C)[nH]c3ccccc23)s1 (stereo unspecified)	USP1 inh inconclusive (no result: TSG101-PTAP inh, PLK1 PBD block)
CC(=O)Nc1ccc(S(=O)(=O)NC(C)c2ccncc2)cc1 (stereo unspecified)	none
Cc1ccc(S(=O)(=O)NC(=O)c2ccc(-c3ccc(C)c4ccccc34)o2)cc1	PLK1 PBD block 27µM, VDR inh 79µM
COc1cc(/C=C(/C#N)C(=O)Nc2ccccc2)c(Br)cc1OCc1ccc(C(=O)O)cc1	GCN5L2 inh inconclusive, PLK1 PBD block 23.8µM, VDR inh 50.1µM
COc1ccc2nc(C)cc(Sc3nc4ccccc4s3)c2c1	PLK1 PBD block 24µM, VDR inh inconclusive
O=C(OC1Cc2c(O)cc(O)cc2OC1c1cc(O)c(O)c(O)c1-c1c(C2Oc3cc(O)cc(O)c3CC2OC(=O)c2cc(O)c(O)c(O)c2)cc(O)c(O)c1O)c1cc(O)c(O)c(O)c1 (stereo unspecified)	GCN5L2 inh 14µM, VDR inh inconclusive (no result: TSG101-PTAP inh, PLK1 PBD block, USP1 inh)

From PubChem BioAssay
